# An excerpt weighted towards active compounds, which were near 2.7% of everything screened.
# KDM5B inhibitor = inhibitors of human KDM5B histone demethylase | Q9UGL1 | KDM5B demethylase, FDH-coupled NADH fluorescence (FDH is formaldehyde dehydrogenase) | Potency, µM (top dose mostly 57.7 µM), most hits filed as inhibitors | 2.6% of 220,000 active; active means well fitted inhibition curve with a large enough effect; inconclusive means small, poorly fitted or top-dose-only effect; inactive means no such curve, though single readings can be large or run the other way; further: potency means the concentration at half of the fitted maximal effect; 0% is about no effect; nearly all actives have a fitted effect of over 70% in size
#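 Here, H3K4me3 peptide (12.5 µM in substrate mix) is demethylated by KDM5BΔAP, 200 nM final, after 10 min compound exposure. Formaldehyde product is coupled through FDH (0.25 U/mL in mix) to NADH fluorescence; 30-min ΔRFU feeds dose-response curves.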
# IP6K1 inhibitor = IP6K1 kinase inhibition | Q92551 | IP6K1 kinase, ADP-Glo luminescence, 2 h; stronger effect = lower value | activity change, % (series mostly up to about 58 µM) | 0.81% of 140,000 active | AID 1645851; in the data active means activity change below about -25%; further: on the % scale 0 is the no-effect control and ±100 the full control effect
#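 ADP-Glo luminescence measures ADP made by human IP6K1 during a 2 h RT reaction with ATP/IP6 (mix at 1.3 mM/130 uM); top library doses 57.5 and 19.1 uM final.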
# An asterisk follows results filed as active; i = inactive; ? = inconclusive; nt = not tested or not shown.
SMILES,KDM5B inhibitor,IP6K1 inhibitor
CCCCCNS(=O)(=O)c1ccc(N2CCCCS2(=O)=O)cc1,i,7
COCCCn1c(=O)c(C(=O)N2CCN(C(C)=O)CC2)nc2cccnc21,nt,-1
COCCNc1nccc(C2(c3ccccc3Cl)CCNCC2)n1,22µM*,5
COC(=O)N1CC(N2C(=O)c3c(c(C)nn3-c3ccccc3)C2C2CC2)C1 (configuration not stated),nt,0
COc1ccc(-c2cc3c(=O)n(CCNC(=O)c4sccc4C)ccn3n2)cc1,25µM*,-3
OCc1ccc(-c2cc(-c3ccncc3)c3cncn3c2)cc1,?,2
O=C(NCCc1csc(-c2cnccn2)n1)C1CC2(CCNCC2)CN1 (configuration not stated),28µM*,17
CC(C)CNC(=O)NC(=O)CSC1=Nc2ccccc2CS1,i,nt
CC(=O)NCc1nnc2n1C(C(=O)NCCCc1ccccc1)CC2 (configuration not stated),nt,8
Cc1cc(-c2cc3c(cn2)CN(Cc2ccccn2)CCN3)ccn1,?,-12
CC(C)c1noc(-c2ccn3c(CNC(=O)c4ccc(F)cc4Cl)nnc3c2)n1,28µM*,5
Cn1c(SCc2nc3ccccc3o2)nnc1-c1ccccc1,i,nt
CNC(=O)c1cccc(-c2cnc3[nH]cc(CC(=O)NCC(C)C)c3c2)c1,i,-3
Cc1ccc(CN2CC3(Cc4ccccc4C(=O)N3)C2)cc1,i,7
Cc1cn2nc(C(=O)N3CCN(c4cccc(Cl)c4)CC3)cc2c(N2CCCC2)n1,35µM*,6
Cc1ccc(CNc2oc(-c3ccc(COc4ccc(C)cc4)o3)nc2C#N)cc1,?,3
COc1ccc(C(=O)Nc2ccc(-c3noc([C@@H]4CCCN4Cc4ccc(C(F)(F)F)cc4)n3)cn2)cc1,28µM*,-3
Cc1ccc(C2=C(O)C(=O)N(Cc3ccco3)C2c2ccc(C(C)C)cc2)cc1 (configuration not stated),i,nt
CCOc1ccc(CNC(=O)c2ncoc2-c2cccc(Cl)c2)cc1OC,i,nt
Cc1ccc(-c2ccc3nnc(CNC(=O)C(C)Oc4ccccc4)n3n2)cc1C (configuration not stated),?,6
CC(=O)Nc1ccc(NS(=O)(=O)c2c(Cl)cccc2Cl)cc1,i,nt
Cc1ccc(N2CCCS2(=O)=O)cc1NS(=O)(=O)c1ccc(F)cc1C,i,nt
O=C1Nc2ccc(-c3ccccc3)cc2C(=O)N2CC[C@H](NS(=O)(=O)c3cccs3)[C@@H]12,i,-6
CCC(C)Nc1ccc2nncn2n1 (configuration not stated),28µM*,1
O=C(O)c1cc(NCc2ccc(-c3ccccc3)cc2)ccc1N1CCOCC1,i,nt
SMILES,KDM5B inhibitor,IP6K1 inhibitor
O=C(NCc1ccccc1)c1ccc(-c2ccc(N3CCSCC3)nc2)cc1,?,-3
COc1ccccc1-c1[nH]nc2ncc(-c3cnn(C)c3)nc12,?,3
FC(F)(F)c1ccc(CN2CCn3c(nnc3C3CCNCC3)C2)cc1,?,-2
O=C(COc1ccccc1)N[C@H]1CO[C@H]2[C@@H]1OC[C@@H]2Nc1nccc(-c2ccco2)n1,?,15
COc1ccccc1NC(=O)C1=C(C)Nc2nc3ccccc3n2C1c1ccccc1Cl (configuration not stated),i,-4
C[S+](=O)([O-])c1cccc(CN2CC(COc3ccccc3)C3(C2)CN(c2ccccc2)C3)c1 (configuration not stated),35µM*,-9
COCCNC(=O)c1cc(-c2ccc(OC)cc2)nc2c1c(C1CCNC1)nn2C (configuration not stated),?,-2
CCN1C(=O)C(Cc2ccc(OC)c(OC)c2OC)c2ccccc21 (configuration not stated),i,nt
CCCNC(=O)Cc1csc2nc(C)c(-c3cc(C)n(-c4ccc(C(C)C)cc4)n3)c(=O)n12,28µM*,6
COc1ccc(-c2ccc(C(=O)NCC(F)(F)F)c(Cl)c2)nn1,nt,-4
O=C(NC1CC1)c1ccc2nnc(-c3ccc(Cl)cc3)n2c1,50µM*,-3
O=C(Nc1ccc(Oc2ccccc2)cc1)O[C@@H]1CO[C@H]2[C@@H]1OC[C@@H]2Nc1nccc(-c2cccs2)n1,i,-2
COCc1ccc(C(=O)NC(C)c2ccc(F)c(F)c2)cc1 (configuration not stated),i,nt
COc1ccc(CN2CCC3(CC(Cc4ccccc4)=NO3)C2)cc1 (configuration not stated),25µM*,0
